Measured values: PubChem BioAssay (Tox21)
Records with an inconclusive call do not appear. Calls of active or inactive are those of the source. Unless noted, calls come from the whole dose curve; as a rule, active = well fitted curve in the direction sought with a large enough effect in the repeat runs; inconclusive = weak or mixed curves; inactive = no such curve, though single readings can be large; an effect the other way counts as inactive or inconclusive.

Experiments:
[1] = qHTS assay to identify small molecule agonists of the peroxisome proliferator-activated receptor delta (PPARd) signaling pathway - cell viability counter screen (AID 743211); note: nearly all actives have a fitted effect of over 55% in size; note: potency is the fitted concentration of half-maximal effect
Procedure, shortened: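 Luminescent ATP viability assay (CellTiter-Glo, 30 min RT) in UAS-bla HEK293H cells carrying the PPAR delta reporter construct, 3000 cells/well, after a 17 h compound treatment at 37 C.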

[2] = biological target: Peroxisome proliferator-activated receptor delta (Homo sapiens) (UniProt Q03181); assay: qHTS assay to identify small molecule agonists of the peroxisome proliferator-activated receptor delta (PPARd) signaling pathway (AID 743212; calls by dose curve)
Chain of Peroxisome proliferator-activated receptor delta (Homo sapiens) (Q03181 whole entry, looked up): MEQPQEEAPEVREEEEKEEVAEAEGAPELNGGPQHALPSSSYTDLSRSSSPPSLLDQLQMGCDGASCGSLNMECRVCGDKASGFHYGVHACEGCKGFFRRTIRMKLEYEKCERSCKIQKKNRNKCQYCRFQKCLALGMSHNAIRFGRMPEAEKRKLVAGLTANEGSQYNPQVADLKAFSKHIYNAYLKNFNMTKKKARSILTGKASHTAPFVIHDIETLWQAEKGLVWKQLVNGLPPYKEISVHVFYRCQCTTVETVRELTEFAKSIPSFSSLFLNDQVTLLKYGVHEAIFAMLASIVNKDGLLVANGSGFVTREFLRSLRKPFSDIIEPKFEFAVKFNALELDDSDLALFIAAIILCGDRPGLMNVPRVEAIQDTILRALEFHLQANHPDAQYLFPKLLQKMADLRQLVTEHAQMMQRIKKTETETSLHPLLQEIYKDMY
Procedure, shortened: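 Steps: seed PPARd-bla HEK293H cells; incubate 5 h, 37 C, 5% CO2; add compounds in DMSO; incubate, 37 C; add LiveBLAzer B/G FRET substrate; hold 2 h at room temperature; measure fluorescence.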

[3] = qHTS assay to identify small molecule antagonists of the peroxisome proliferator-activated receptor delta (PPARd) signaling pathway - cell viability counter screen (AID 743213); note: nearly all actives have a fitted effect of over 50% in size; note: potency is the fitted concentration of half-maximal effect
Procedure, shortened: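 HEK293H cells with the PPARd UAS-bla reporter, co-treated 17 h at 37 C with compounds and L165041 (300 nM final), were lysed with CellTiter-Glo. Luminescence indicated viable cell content.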

[4] = qHTS assay to identify small molecule agonists of the farnesoid-X-receptor (FXR) signaling pathway - cell viability counter screen (AID 743218); note: nearly all actives have a fitted effect of over 45% in size; note: potency is the fitted concentration of half-maximal effect
Procedure, shortened: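 Luminescence from CellTiter-Glo, read after 30 min at RT, reports viability of GeneBLAzer FXR-UAS-bla HEK 293T cells treated 16 h with compounds in the wells used for the beta-lactamase reporter.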

[5] = qHTS assay to identify small molecule antagonists of the farnesoid-X-receptor (FXR) signaling pathway - cell viability counter screen (AID 743221; active = well fitted cell-killing curve with a large enough effect in the repeat runs, not every such curve was filed as active; note: nearly all actives have a fitted effect of over 50% in size; note: potency is the fitted concentration of half-maximal effect)
Procedure, shortened: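 In GeneBLAzer FXR-UAS-bla HEK 293T cells stimulated with 50 uM chenodeoxycholic acid (final), compounds acted for 16 h at 37 C. Viability was assessed afterwards by CellTiter-Glo luminescence.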

[6] = biological target: Vitamin D3 receptor (Homo sapiens) (UniProt P11473); assay: qHTS assay to identify small molecule agonists of the vitamin D receptor (VDR) signaling pathway (AID 743222; calls by dose curve)
Chain of Vitamin D3 receptor (Homo sapiens) (P11473 whole entry, looked up): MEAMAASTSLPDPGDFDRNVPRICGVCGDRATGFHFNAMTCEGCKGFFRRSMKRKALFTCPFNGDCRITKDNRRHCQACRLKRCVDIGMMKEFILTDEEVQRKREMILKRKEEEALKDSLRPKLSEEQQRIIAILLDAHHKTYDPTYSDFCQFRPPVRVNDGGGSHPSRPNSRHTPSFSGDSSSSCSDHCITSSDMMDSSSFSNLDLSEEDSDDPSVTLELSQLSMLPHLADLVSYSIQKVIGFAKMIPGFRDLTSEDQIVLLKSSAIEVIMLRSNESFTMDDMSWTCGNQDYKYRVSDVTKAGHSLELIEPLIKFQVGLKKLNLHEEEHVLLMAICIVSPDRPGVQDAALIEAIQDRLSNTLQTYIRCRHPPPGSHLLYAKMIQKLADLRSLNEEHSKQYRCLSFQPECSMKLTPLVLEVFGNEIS
Procedure, shortened: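 Beta-lactamase reporter readout (LiveBLAzer B/G FRET, 2 h RT) in VDR-bla cells after 16 h compound treatment at 37C, 5% CO2; cells pre-incubated 4 h before pin transfer of DMSO solutions.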

[7] = biological target: Vitamin D3 receptor (Homo sapiens) (UniProt P11473); assay: qHTS assay to identify small molecule antagonists of the vitamin D receptor (VDR) signaling pathway (AID 743223; active = well fitted inhibition curve with a large enough effect in the signal ratio in the repeat runs, not every such curve was filed as active; the % refers to the signal ratio)
Procedure, shortened: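 Agonist 1alpha,25-dihydroxyvitamin D3 (3 nM in well) was added with each compound to VDR-bla cells preincubated 4 h. Cells stood 16 h at 37C, then FRET substrate 2 h at room temperature; fluorescence intensity recorded.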

[8] = qHTS assay to identify small molecule agonists of the vitamin D receptor (VDR) signaling pathway - cell viability counter screen (AID 743224); note: nearly all actives have a fitted effect of over 50% in size; note: potency is the fitted concentration of half-maximal effect
Procedure, shortened: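 Cytotoxicity counter screen: VDR-bla cells, 16 h compound exposure at 37C, 5% CO2; CellTiter-Glo luminescence, 30 min RT, same wells as bla read.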

[9] = qHTS assay to identify small molecule antagonists of the retinoid-related orphan receptor gamma (ROR-gamma) signaling pathway - cell viability counter screen (AID 1159520); note: nearly all actives have a fitted effect of over 50% in size; note: potency is the fitted concentration of half-maximal effect
Procedure, shortened: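 Cytotoxicity was read from cellular ATP (CellTiter-Glo luminescence) after 16 hr at 37 C with 1 uM doxycycline induction. The inducer was added 2 hr after compound transfer to Tet-on ROR gamma CHO cells.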

[10] = biological target: Nuclear receptor ROR-gamma (Homo sapiens) (UniProt P51449); assay: qHTS assay to identify small molecule antagonists of the retinoid-related orphan receptor gamma (ROR-gamma) signaling pathway (AID 1159521; note: nearly all actives have a fitted effect of over 50% in size; note: potency is the fitted concentration of half-maximal effect)
Procedure, shortened: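 CHO cells expressing RORγ under a TET-on promoter, luciferase under RORE control. Dox 1 uM final, 16 h; compounds added 2 h prior. Luminescence decrease measured.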

[11] = qHTS assay to identify small molecule agonists of the AP-1 signaling pathway - cell viability counter screen (AID 1159525; calls by dose curve; note: nearly all actives have a fitted effect of over 55% in size; note: potency is the fitted concentration of half-maximal effect)
Procedure, shortened: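 Intracellular ATP by Cell Titer Glo luminescence (30 min, RT) in the same ME-180 AP-1-bla wells after the 5 h compound exposure at 37 °C. Normalised to tetra n-octyl ammonium bromide and DMSO controls.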

[12] = qHTS assay to identify small molecule agonists of the RXR signaling pathway - cell viability counter screen (AID 1159529); note: nearly all actives have a fitted effect of over 50% in size; note: potency is the fitted concentration of half-maximal effect
Procedure, shortened: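 Same-well viability check after the LiveBLAzer FRET read: CellTiter-Glo added, luminescence measured after 30 min at room temperature. Reporter HEK 293T cells had been treated with compounds for 16 hr following a 5 hr preincubation.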

[13] = qHTS assay to identify small molecule antagonists of the retinoid acid receptor (RAR) signaling pathway - cell viability counter screen (AID 1159551); note: nearly all actives have a fitted effect of over 35% in size; note: potency is the fitted concentration of half-maximal effect
Procedure, shortened: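 C3RL4 RARE-luciferase line; cpds + retinol 1 uM final, 6 h, 37 C/5% CO2; CellTiter-Glo ATP luminescence, 30 min RT.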

[14] = qHTS assay to identify small molecule antagonists of the retinoic acid receptor (RAR) signaling pathway (AID 1159552; note: nearly all actives have a fitted effect of over 50% in size; note: potency is the fitted concentration of half-maximal effect)
Procedure, shortened: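 Readout: luciferase luminescence, 30 min post-reagent at RT. Setup: C3RL4 RARE reporter cells, compounds plus retinol 1 uM final, 6 hr incubation at 37 C and 5% CO2.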

[15] = biological target: Retinoic acid receptor RXR-alpha (Homo sapiens) (UniProt P19793); assay: qHTS assay to identify small molecule agonists of the RXR signaling pathway (AID 1159527; calls by dose curve; note: nearly all actives have a fitted effect of over 35% in size; note: potency is the fitted concentration of half-maximal effect)
Chain of Retinoic acid receptor RXR-alpha (Homo sapiens) (P19793 whole entry, looked up): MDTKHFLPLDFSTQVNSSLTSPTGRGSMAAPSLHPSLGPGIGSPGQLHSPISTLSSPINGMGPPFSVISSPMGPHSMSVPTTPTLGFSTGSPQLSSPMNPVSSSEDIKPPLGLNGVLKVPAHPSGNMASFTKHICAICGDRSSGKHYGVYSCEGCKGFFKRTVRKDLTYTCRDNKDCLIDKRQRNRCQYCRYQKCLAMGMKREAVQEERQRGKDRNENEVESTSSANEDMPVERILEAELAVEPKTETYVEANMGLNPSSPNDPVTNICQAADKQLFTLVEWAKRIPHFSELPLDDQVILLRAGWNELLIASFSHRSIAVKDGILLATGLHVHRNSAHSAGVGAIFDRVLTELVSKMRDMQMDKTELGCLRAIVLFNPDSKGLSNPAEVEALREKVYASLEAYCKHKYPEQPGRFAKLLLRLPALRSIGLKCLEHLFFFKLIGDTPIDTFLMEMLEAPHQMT
Procedure, shortened: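 Beta-lactamase reporter assay, agonist format. Engineered HEK 293T line, charcoal-stripped FBS at 2%, overnight (16 hr) exposure, fluorescence at 460 and 530 nm after 405 nm excitation.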

[16] = qHTS assay to identify small molecule antagonists of the vitamin D receptor (VDR) signaling pathway - cell viability counter screen (AID 743225)
Procedure, shortened: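 Luminescent cell viability (CellTiter-Glo) in VDR-bla HEK 293T cells after 16 h compound exposure at 37C in the presence of 3 nM final 1-alpha,25-dihydroxy vitamin D3.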

[17] = qHTS assay to identify small molecule agonists of the AP-1 signaling pathway (AID 1159526; calls by dose curve)
[18] = biological target: Bile acid receptor (Homo sapiens) (UniProt Q96RI1); assay: qHTS assay to identify small molecule antagonists of the farnesoid-X-receptor (FXR) signaling pathway (AID 743217; active = well fitted inhibition curve with a large enough effect in the signal ratio in the repeat runs, not every such curve was filed as active; the % refers to the signal ratio)
Chain of Bile acid receptor (Homo sapiens) (Q96RI1 whole entry, looked up): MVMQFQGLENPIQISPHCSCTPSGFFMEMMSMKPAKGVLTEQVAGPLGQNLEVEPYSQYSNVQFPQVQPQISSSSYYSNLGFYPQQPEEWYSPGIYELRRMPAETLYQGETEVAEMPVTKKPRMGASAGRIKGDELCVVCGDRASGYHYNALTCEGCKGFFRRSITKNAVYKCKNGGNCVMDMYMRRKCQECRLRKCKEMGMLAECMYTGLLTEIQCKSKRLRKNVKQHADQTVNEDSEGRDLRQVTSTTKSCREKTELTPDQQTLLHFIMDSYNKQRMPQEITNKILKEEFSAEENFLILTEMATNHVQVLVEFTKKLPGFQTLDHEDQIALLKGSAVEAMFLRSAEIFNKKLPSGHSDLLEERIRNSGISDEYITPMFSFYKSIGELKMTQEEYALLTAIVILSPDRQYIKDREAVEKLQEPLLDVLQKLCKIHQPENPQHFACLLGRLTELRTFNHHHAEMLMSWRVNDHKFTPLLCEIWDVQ
Procedure, shortened: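 Read-out: beta-lactamase FRET fluorescence (LiveBLAzer B/G substrate, 2 h, room temperature) in GeneBLAzer FXR-UAS-bla HEK 293T cells. Compounds were co-dosed with 50 uM chenodeoxycholic acid (final) and incubated 16 h at 37 °C.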

[19] = biological target: Bile acid receptor (Homo sapiens) (UniProt Q96RI1); assay: qHTS assay to identify small molecule agonists of the farnesoid-X-receptor (FXR) signaling pathway (AID 743220; active = well fitted activation curve with a large enough effect in the signal ratio in the repeat runs, not every such curve was filed as active; the % refers to the signal ratio)
Procedure, shortened: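 FXR-UAS-bla HEK 293T cells carrying a UAS-driven beta-lactamase reporter were plated for 5 h at 37C/5% CO2, then exposed to DMSO-dissolved Tox21 10K compounds for 16 h at 37C. A LiveBLAzer B/G FRET substrate was loaded for 2 h at room temperature before fluorescence reading.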

Measured: Potency

CCCCCCCCCCCCCCCCC(C(=O)O)C(O)(CC(=O)O)C(=O)O (stereo unspecified)
inactive: [2] | [6] | [7] | [9] | [10] | [13] | [14]
active: [1] 13.3 µM | [3] 18.8 µM | [4] 18.8 µM | [5] 23.7 µM | [8] 26.6 µM | [11] 21.3 µM | [12] 19 µM

COCCC(=O)OC
inactive: [9] | [10] | [11] | [15] | [12] | [13] | [14]

Cc1ccc(S(=O)(=O)C(I)I)cc1
active: [9] 17.2 µM | [10] 6.11 µM | [11] 17.4 µM | [12] 12.3 µM | [13] 43.3 µM | [14] 9.69 µM

CCc1cccc(C)c1N(C(=O)C(=O)O)C(C)COC (stereo unspecified)
inactive: [9] | [10] | [11] | [15] | [12] | [13] | [14]

C=C1C(CCl)(CCl)C2(Cl)C(Cl)C(Cl)C1(Cl)C2(Cl)Cl (stereo unspecified)
inactive: [13]
active: [1] 34.3 µM | [4] 48.4 µM | [8] 21.6 µM | [16] 48.4 µM | [9] 60.4 µM | [10] 48 µM | [11] 43.1 µM | [12] 24.3 µM

Oc1ccc2c(c1)CCC2
inactive: [9] | [11] | [17] | [15] | [12] | [13] | [14]

O=C(Nc1ccc([N+](=O)[O-])cc1)Nc1ccc([N+](=O)[O-])cc1 (tested in a mixture with another compound)
active: [12] 0.848 µM
inactive: [9] | [11] | [17] | [15] | [13]

Cc1ccc2n[nH]nc2c1
inactive: [9] | [11] | [17] | [15] | [12]

CC(C)(C)c1cc(CCC(=O)OCCSCCOC(=O)CCc2cc(C(C)(C)C)c(O)c(C(C)(C)C)c2)cc(C(C)(C)C)c1O
inactive: [9] | [11] | [17] | [15] | [12]

CCOc1nc(F)cc2nc(S(=O)(=O)Nc3c(Cl)cccc3C(=O)OC)nn12
inactive: [9] | [11] | [17] | [15] | [12] | [13] | [14]

COC(=O)c1ccc([N+](=O)[O-])cc1
inactive: [9] | [11] | [17] | [15] | [12] | [13] | [14]

Oc1ccc(Cl)cc1C1CCCC1
active: [15] 11 µM
not listed: [6] | [7] | [11] | [12] | [14] | [16] | [17]
inactive: all other assays above

CCCCCCCCSCc1cc(C)c(O)c(CSCCCCCCCC)c1
inactive: [9] | [13]
active: [10] 61.1 µM

CSc1nnc(C(C)(C)C)c(=O)[nH]1
inactive: [9] | [11] | [17] | [15] | [12] | [13]
